# Source: PubChem BioAssay
# KCNQ2 block: KCNQ2 (rat) channel inhibition | O88943 | CHO-K1 KCNQ2, FluxOR thallium flux, 20 min; hits give low values | B-score at 10 µM | 310,000 compounds, 1.1% hits | AID 2156;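 active = fluorescence ratio B-score at most minus 3 library SDs, with starting brightness B-score within 2 library SDs, cut at about -5.5 in these data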
# KCNQ2 pot: potentiators of rat KCNQ2 potassium channel. B-score at 10 µM. CHO-K1 KCNQ2, FluxOR thallium flux fluorescence; hits give high values. O88943. 310,000 compounds, 0.54% hits;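 active = fluorescence ratio B-score at least 3 SD of library B-scores, with initial fluorescence B-score within 3 of them, cut at about 5.3 in these data; same plate scores as AID 2156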;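 also: B-score of peak minus minimum over baseline fluorescence ratio after K+ and Tl+ stimulus; positive B-score means potentiation of KCNQ2 with more thallium influx and brighter signal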
# Kir21 conf inh: confirmation of mouse Kir2.1 potassium channel inhibitors; shares compounds with KCNQ2 pot; Kir2.1-expressing cells, FluxOR thallium flux fluorescence; hits give low values; Tl flux remaining, % of negative control (hits give low values), % at 10 µM; 2,300 compounds, 41% hits;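 active = Primary-screen hit whose thallium flux fell at least 3 control SD below untreated wells in both duplicates, with normal baseline fluorescence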
# Target sequence (P35561 whole entry, looked up): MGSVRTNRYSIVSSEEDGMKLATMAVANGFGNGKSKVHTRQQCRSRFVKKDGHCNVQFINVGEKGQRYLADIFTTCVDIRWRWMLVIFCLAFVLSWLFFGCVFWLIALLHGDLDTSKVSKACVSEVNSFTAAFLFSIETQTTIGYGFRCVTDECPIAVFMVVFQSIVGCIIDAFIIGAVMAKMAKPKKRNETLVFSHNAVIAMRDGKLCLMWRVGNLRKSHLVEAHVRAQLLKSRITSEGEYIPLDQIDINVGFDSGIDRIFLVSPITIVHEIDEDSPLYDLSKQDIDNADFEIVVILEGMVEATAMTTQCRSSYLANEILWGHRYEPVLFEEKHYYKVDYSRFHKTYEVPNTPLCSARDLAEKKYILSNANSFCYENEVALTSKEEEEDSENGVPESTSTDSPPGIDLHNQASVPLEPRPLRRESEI
# HEK293 ctr: counter-screen for Kir2.1 inhibitors: effect in parental HEK293 cells; shares compounds with KCNQ2 pot; FluxOR thallium flux fluorescence; 0% = unstimulated blank wells; FluxOR signal as % of negative control (100 = no effect), % at 10 µM; 2,300 compounds, 19% hits;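 active = dye signal at least 3 control SD above or below untreated wells in both duplicates, raw fluorescence within 3, either direction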;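 also: percent is based on the flux ratio of peak minus minimum fluorescence over baseline F0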
# CHO-K1 Tl ctr: counter-screen for KCNQ2 potentiators: effect in parental CHO-K1 cells; shares compounds with KCNQ2 pot; AID 2282; FluxOR thallium flux fluorescence; zero = vehicle mean+3SD, 100% = vehicle-minus-blank window; activity increase over 3SD of controls, % at 10 µM; 1,200 compounds, 43% hits;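 active = signal rise of at least 3 SD above the untreated control mean, in both duplicate wells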;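 also: counter screen of KCNQ2 potentiator hits so any rise reflects channel-independent effects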
# KCNQ1 pot spec: selectivity of KCNQ2 potentiators: effect on human KCNQ1; shares compounds with KCNQ2 pot; CHO KCNQ1 stable, FluxOR thallium flux fluorescence; beyond 3SD, as % of vehicle-control signal; 1,200 compounds, 28% hits; activation over 3SD threshold, % at 10 µM;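 active = fluorescence ratio rise of at least 3 SD of vehicle wells above their mean, in both replicate wells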
# KCNQ2 pot conf: rat KCNQ2 channel potentiator confirmation. shares compounds with KCNQ2 pot. 1,200 compounds, 68% hits. CHO-KCNQ2 cells, FluxOR thallium flux fluorescence. potentiation, less the hit threshold, % at 10 µM;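 active = fluorescence ratio rising 3 SD or more over the vehicle control mean in both replicates, plus primary screen hit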;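 also: peak minus minimum thallium fluorescence divided by baseline after K/Tl stimulus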
# Kir21 spec: selectivity of KCNQ2 potentiators: effect on mouse Kir2.1; activity over 3SD threshold, % at 10 µM; shares compounds with KCNQ2 pot; AID 2345; 1,200 compounds, 2% hits; HEK293 Kir2.1, FluxOR thallium flux fluorescence;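 active = fluorescence ratio rise of at least 3 SD above the vehicle-control mean, seen in both replicates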
# KCNQ2 W236L MoA: potentiates the retigabine-insensitive rat KCNQ2 W236L mutant channel | current increase over 3SD of negative controls (%), hits give high values, % at 25 µM | AID 2558 | 940 compounds, 10% hits | shares compounds with KCNQ2 pot | CHO KCNQ2-W236L, automated patch clamp current;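 active = current increase at least 3 SD of the untreated controls above them in both duplicate recordings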
# A number is an active result; 0 = inactive; - = no result given. Rows were chosen to be rich in hits. Some 1.6% of all compounds tested hit in one or more screens of this group.
SMILES,KCNQ2 block,KCNQ2 pot,Kir21 conf inh,HEK293 ctr,others
COc1cc([N+](=O)[O-])ccc1NC(=S)NNC(=O)CCC(=O)Nc1ccccc1Cl,0,0,-,-,
O=C(Cc1ccccc1)Nc1ccccc1N1CCOCC1,0,-,-,-,
COc1ccccc1CN=C1Nc2ccccc2CS1,0,-,58%,0,
Cc1ccccc1CC(=O)Nc1ccc(C(=O)N2CCCC2)cc1,0,0,-,-,
Cc1ccc(S(=O)(=O)NC(C)c2ccccc2)cc1[N+](=O)[O-] (configuration not stated),0,0,46%,0,
CNC(=O)/C(=C\c1ccc([N+](=O)[O-])cc1)NC(C)=O,0,-,-,-,
CN(C)c1ccc(NC(=O)Cc2ccccc2)c2ccccc12,0,5.3,0,0,CHO-K1 Tl ctr=0;KCNQ1 pot spec=0;KCNQ2 pot conf=10;Kir21 spec=0;KCNQ2 W236L MoA=0
Cc1onc(-c2ccccc2)c1NC(=O)N(CCC#N)Cc1ccccc1,0,-,-,-,
CSCCC(=O)N1CCC(CCC(=O)NC2CC2)CC1,0,0,-,-,
COc1ccc(-c2cc(C(F)(F)F)n3nc(C)cc3n2)cc1,0,-,-,-,
CSc1nc(C)cc(-c2cc(C(=O)Nc3ccccc3)on2)n1,0,0,-,-,
COCCNC(=O)Cn1cnc2sc(C)c(S(=O)(=O)N3CCC(C)CC3)c2c1=O,0,-,-,-,
CC(C)C(=O)Nc1cccc(C(=O)Nc2nnc(C(C)C)s2)c1,0,0,-,-,
CCc1ccc(C(C)NC(=S)NCc2ccc(F)cc2)cc1 (configuration not stated),0,0,-,-,
COc1ccc(/C=C/C(=O)CC(O)(c2ccccc2)C(F)(F)F)cc1 (configuration not stated),0,-,-,-,
O=C(Nc1cccnc1)Nc1cccc(F)c1,0,6.7,0,0,CHO-K1 Tl ctr=2.5;KCNQ1 pot spec=7.3;KCNQ2 pot conf=16;Kir21 spec=0;KCNQ2 W236L MoA=18%
COc1cc(Cl)cc2c1Sc1ccccc1/C2=C/CCN(C)C,-7,0,35.5%,0,
CC(C)OP(=O)(OC(C)C)C(C)NC(=O)Cc1ccccc1 (configuration not stated),0,0,-,-,
COc1ccc(S(=O)(=O)N2CCOC2CNC(=O)C(=O)NCCCN2CCOCC2)cc1OC (configuration not stated),0,0,-,-,
COC(=O)c1sc(NC(=O)c2ccc(Cn3cc(Cl)cn3)o2)c(C#N)c1C,0,0,-,-,
O=C(NCc1ccc(F)cc1)c1c2c(nc3ccccc13)CCN(Cc1ccccc1)C2,0,-,-,-,
N#Cc1c(C(F)(F)F)cc(-c2ccc(Cl)cc2)[nH]c1=O,0,6.5,0,0,CHO-K1 Tl ctr=0.0;KCNQ1 pot spec=0;KCNQ2 pot conf=11;Kir21 spec=0;KCNQ2 W236L MoA=0
CC(C)(C)OC(=O)NCCc1nnc(SCc2ccc(Cl)cc2Cl)o1,-5.88,0,33.5%,0,
CCn1nc(C)cc1C(=O)N1CCCC(N(C)CCc2ccc(OC)c(OC)c2)C1 (configuration not stated),0,-,-,-,
O=C(Cc1ccccc1)Nc1ccccc1N1CCCC1,0,13.1,-,-,CHO-K1 Tl ctr=0;KCNQ1 pot spec=0;KCNQ2 pot conf=54.4;Kir21 spec=0;KCNQ2 W236L MoA=0
SMILES,KCNQ2 block,KCNQ2 pot,Kir21 conf inh,HEK293 ctr,others
COc1ccccc1C(=O)Nc1ccccc1N1CCOCC1,0,-,-,-,
CC(=O)c1cnn(-c2ccccc2)c1C,0,0,-,-,
Cc1cc(C)c(S(=O)(=O)/N=C2\C=C(Nc3ccc(C(=O)O)cc3)C(=O)c3ccccc32)c(C)c1,0,7.87,0,0,CHO-K1 Tl ctr=9.1;KCNQ1 pot spec=0;KCNQ2 pot conf=0;Kir21 spec=0;KCNQ2 W236L MoA=0
O=c1[nH]c(=S)[nH]c(O)c1N=Nc1ccc(-c2ccccc2)cc1[N+](=O)[O-],0,0,-,-,
O=S(=O)(NCc1ccc2c(c1)OCO2)c1cccc2cccnc12,0,13,-,-,CHO-K1 Tl ctr=5.4;KCNQ1 pot spec=0;KCNQ2 pot conf=0;Kir21 spec=0
CCOc1cc(/C=N\Nc2ncc(F)c(N3CCOCC3)n2)ccc1Oc1nc(Cl)ncc1F,0,-,-,-,
O=S(=O)(c1ccccc1)N1CCCc2ccccc21,0,-,64%,0,
Nc1nc2c(Cl)cc(Cl)cc2s1,0,0,-,-,
COc1ccc(CN2CC[C@@H](N3CCOCC3)[C@H](O)C2)cc1F,0,0,-,-,
COc1ccc2nc(C)c3c(c2c1)OC(C(C)(Cl)Br)C3 (configuration not stated),0,-,-,-,
O=C(Nc1ccccc1)C1Cc2ccccc2CN1C(=O)c1ccco1 (configuration not stated),0,-,-,-,
CCOC(=O)c1c(NC(=O)CN2CCCc3ccccc32)sc(C)c1C,0,-,-,-,
CCOc1ccc(C(=O)OCC(=O)Nc2ccc(SC(F)F)cc2)cc1OCC,0,0,-,-,
CN(C)C(CNc1ccc(S(C)(=O)=O)cc1[N+](=O)[O-])Cc1ccccc1 (configuration not stated),0,0,-,-,
Cc1nnsc1C(=O)NNC(=O)c1cccc2ccccc12,0,0,-,-,
CC(C)(C)c1ccc(OCCC(=O)NCC(c2cccs2)N2CCOCC2)cc1 (configuration not stated),0,7.04,-,-,CHO-K1 Tl ctr=0;KCNQ1 pot spec=123.2;KCNQ2 pot conf=19.1;Kir21 spec=0;KCNQ2 W236L MoA=0
O=C(CNc1n[nH]c(=O)[nH]c1=O)N/N=C/C=C/c1ccccc1,0,-,-,-,
CC1(C)CC(NS(=O)(=O)c2ccc(C(C)(C)C)cc2)CC(C)(C)N1,0,-,-,-,
COc1cc(NC(=O)CCc2nnc3ccc(N4CCC5(CC4)OCCO5)nn23)cc(OC)c1,0,0,-,-,
O=C(CN(Cc1ccc(F)cc1)C(=O)CNS(=O)(=O)c1ccc(Cl)cc1)NCC1CCCO1 (configuration not stated),0,0,-,-,
O=C(CCNS(=O)(=O)c1ccccc1F)N1CCN(C(c2ccccc2)c2ccccc2)CC1,0,16,0,0,CHO-K1 Tl ctr=0;KCNQ1 pot spec=0;KCNQ2 pot conf=44;Kir21 spec=0;KCNQ2 W236L MoA=0
COc1ccc(NC(=O)C2CCCO2)c(OC)c1 (configuration not stated),0,-,-,-,
CCN(CC)c1c([N+](=O)[O-])c(=O)n(C)c2ccccc12,0,-,-,-,
Cc1cc(C(=S)N2CCOCC2)c(C)n1-c1ccc(F)cc1,0,-,-,-,
CC1=NN(C(=O)c2c(Br)cnn2C)C(O)(C(F)(F)F)C1 (configuration not stated),0,14,0,0,CHO-K1 Tl ctr=0;KCNQ1 pot spec=0;KCNQ2 pot conf=0;Kir21 spec=0
CCOC(=O)/C(=N\Nc1ccc(Br)cc1)N1CC(C)OC(C)C1 (configuration not stated),0,-,-,-,
CCc1ccc(S(=O)(=O)/N=C2\C=C(Nc3cccc(C(=O)O)c3)C(=O)c3ccccc32)cc1,0,0,-,-,
